Screens deposited in PubChem by University of Kansas High Throughput Screening Laboratory.
In the library only some 3.5% were active in any assay of this set; here they are far more common.
Pf apPOL block: Pf-apPOL DNA polymerase inhibition. Recombinant Pf-apPOL, molecular beacon fluorescence, 1.5 h. inhibition, % at 10 µM. 0.25% of 210,000 active
mHTT-CaM PPI inh: mHTT-calmodulin interaction abrogation. P42858. AlphaScreen His-mHTT/GST-CaM binding, luminescence. inhibition, % at 15 µM. 3.6% of 190,000 active
Of the large screens only hits and unclear results are named; the others gave an inactive call. No stated cut-off is given here; in the data, active means inhibition above about 50%; inactive means the rest.

O=c1oc(=O)n(Cc2ccc(Cl)c(Cl)c2)c2ccccc12	mHTT-CaM PPI inh 99
CCC(C)(Nc1ccc(N(C)C)cc1)c1nnnn1-c1c(C)cccc1C (stereo not given)	mHTT-CaM PPI inh 55
COc1ccccc1CNS(=O)(=O)c1ccc(F)c(C(=O)Nc2c(C)cccc2C)c1	none
O=C1NC(=O)/C(=C/c2cc(Br)cc(Cl)c2O)S1	mHTT-CaM PPI inh 60
COc1ccc(S(=O)(=O)N2CC3CN(C(=O)Nc4ccccc4C)CC(C2)O3)cc1	none
O=C1CC(C(=O)N2CCN(c3ccc(F)cc3)CC2)c2ccccc21 (stereo not given)	none
Cc1ccc(C(=O)Nc2c3c(nn2-c2ccccc2C)CSC3)cc1C	mHTT-CaM PPI inh 62
COc1ccc(CNC2CCCC2)cc1Br	none
CN(C)CCNC(=O)C1CCN(c2nc3ccc(-c4ccncc4)nc3s2)CC1	none
O=C(NCCOc1ccc(-c2ccccn2)nn1)c1cc(Cl)ccc1Cl	mHTT-CaM PPI inh 100
CCC(=O)N1CCN(c2nc(C)nc(C)c2Cc2ccc(Cl)cc2Cl)CC1	mHTT-CaM PPI inh 52
O=C(Cc1ccc(F)cc1)NCCOc1ccc(-c2ccc(F)cc2)nn1	none
COc1ccccc1N1CCN(C(=O)C2CC2)CC1	none
O=C(Nc1nnc(C2CC(=O)N(c3ccc(Cl)cc3)C2)o1)c1ccc(F)cc1 (stereo not given)	none
O=C(Nc1cccc(Br)c1)c1ccc2nc(N3C(=O)CCC3=O)sc2c1	mHTT-CaM PPI inh 55
COc1cc(Cl)cc(/C=C2\NC(=O)N(Cc3ccc(Br)cc3)C2=O)c1O	none
COc1cc(/C=C2\NC(=O)NC2=O)cc(Br)c1O	none
COc1cc(Nc2nc(-c3ccc([N+](=O)[O-])cc3)cs2)c(OC)cc1Cl	none
Cn1cccc1C1CC(c2ccccc2Cl)=NN1C(=O)CN1CCCCC1 (stereo not given)	mHTT-CaM PPI inh 94
Cc1cccc(C2=N[C@@H](Cc3ccccc3)CO2)c1	mHTT-CaM PPI inh 81
Cc1ccc(-n2nc3cc(N)c(Cl)cc3n2)cc1	mHTT-CaM PPI inh 59
Cc1ccc(Nc2nc(-c3ccc4c(c3)OCO4)cs2)nc1	none
COCCCN1COc2ccc3c(C)c(-c4ccccc4)c(=O)oc3c2C1	none
COc1ccccc1/C=C/C=C1N=C(/C=C/c2ccc(C)cc2)OC/1=O	none
CN(CC(=O)NCc1ccco1)S(=O)(=O)c1ccc2[nH]c3c(c2c1)CCCC3	none
COc1ccc(C2C3=C(Nc4ncnn42)c2ccccc2OC3c2ccccc2Cl)cc1OC (stereo not given)	mHTT-CaM PPI inh 70
O=C(Nc1ccc(Cl)cc1F)c1cc2n(n1)CCCN(Cc1ccc(F)cc1)C2=O	none
CC(=O)NC(/C=C/c1ccccc1)c1cc([N+](=O)[O-])c2cccnc2c1O (stereo not given)	mHTT-CaM PPI inh 100
Cc1ccc([N+](=O)[O-])c2c1NC(c1ccc(Br)cc1)C1CC=CC21 (stereo not given)	mHTT-CaM PPI inh 97
COc1ccccc1NC(=O)c1cccc(N2CCNC(c3ccccc3)C2)n1 (stereo not given)	mHTT-CaM PPI inh 72
O=C1c2[nH]nc(-c3ccc(Cl)cc3)c2C(c2ccc([N+](=O)[O-])cc2)N1c1ccccn1 (stereo not given)	mHTT-CaM PPI inh 89.0
COc1ccccc1NC(=O)c1c(NCc2cccnc2)sc2c1CCC(C)C2 (stereo not given)	mHTT-CaM PPI inh 80
O=C(NCc1ccccn1)c1cc2sccc2n1CC1CC1	none
Cc1ccc(NC(=O)N2CCc3c(c(-c4nc(C5CC5)no4)nn3C)C2)cc1	none
Cc1cc(COC(=O)C2N3C(=O)[C@@H](NC(=O)COc4ccccc4)[C@H]3SC2(C)C)on1 (stereo not given in full)	none
COc1ccc(-c2n[nH]c3c2C(c2ccc(OC)c(OC)c2)N(c2ccccc2)C3=O)cc1 (stereo not given)	none
c1ccc(Nc2nc(-c3cccnc3)cs2)nc1	none
COc1cc(OC)c(CNC2CCCC2)cc1Br	none
CC(=O)c1ccc(-c2c([C@H]3[C@@H]4C=CCC[C@@]4(C)C(=O)N3Cc3ccccc3)ccc3ccccc23)cc1	mHTT-CaM PPI inh 101
CN(C)c1ccc(NC(=O)c2cc3ccccc3o2)cc1	mHTT-CaM PPI inh 59.7
NC(=O)c1c(N)sc2c1CCCCC2	mHTT-CaM PPI inh 64
CCCCN(C)CCCNC(=O)CN1C(=O)/C(=C/c2cccc(Cl)c2)Sc2ccccc21	mHTT-CaM PPI inh 98
O=C1N(CN2CCC(Cc3ccccc3)CC2)c2ccccc2C12OCCCO2	none
Cc1nc(C2CCCN(Cc3cccc4[nH]ccc34)C2)n[nH]1 (stereo not given)	none
Cc1ccsc1C1C(C#N)=C(N)SC(N)=C1C#N	none
COc1cccc(-c2nnc(-c3ccc(OC)c(OC)c3)o2)c1	none
COc1ccccc1CCNC(=O)C1CN(C(=O)c2c[nH]c3ccccc23)C1	none
COc1cc(/C=C2/C(=O)N(c3ccccc3)N=C2C)ccc1OCCOc1ccc(C)cc1	none
COC(=O)N1CCN(CCNC(=O)NC(c2ccccc2)c2ccccc2)CC1	none
CCC(=O)Nc1cccc(-c2noc(C3CCN(C(=O)c4ccc(Cl)cc4)CC3)n2)c1	none
Cc1cccc(NC(=O)CN2CCC3(CC2)N=C(c2ccc(F)cc2)C(=O)N3)c1	none
COc1ccc(CNC(=O)c2cc3cc4ccc(C)cc4nc3o2)c(OC)c1	none
COC(=O)CCN1C(=O)C(=Cc2ccc(O)c(OC)c2)SC1=S	none
COc1ccc(C=C2Oc3c(cc(CN4CCCCC4)c(O)c3C)C2=O)cc1	none
CN1CCN(C(=O)c2cc3c(s2)CCN(C(=O)c2ccc(F)cc2)C3)CC1	none
CCOC(=O)CNC(=O)N1CCCC1c1ccc(Cl)cc1 (stereo not given)	none
CCN(CC)CCNC(=O)CN1C(=O)/C(=C/c2ccc(C(F)(F)F)cc2)Sc2ccccc21	mHTT-CaM PPI inh 100
COc1cccc2cc(C(N)=O)c(=Nc3ccc(C(N)=O)cc3)oc12	none
O=C1CN(C(=O)CCC2CCCC2)C(c2ccc(F)cc2)c2cc(Br)ccc2N1 (stereo not given)	mHTT-CaM PPI inh 77
CC1C(=O)N(c2ccc(F)cc2)CCN1C(=O)CCc1ccccc1 (stereo not given)	none
COc1ccccc1CN1COc2ccc3c(c2C1)OC(=Cc1cc(OC)c(OC)c(OC)c1)C3=O	none
O=C1c2cc([N+](=O)[O-])ccc2-c2c(O)cc([N+](=O)[O-])cc21	none (no result: mHTT-CaM PPI inh)
O=C1CN(C(=O)CCC2CCCC2)C(c2ccc(F)cc2)c2cc(F)ccc2N1 (stereo not given)	none
O=C(Cc1cccc(F)c1)N1CCCC(c2ccnc(Nc3ccccc3)n2)C1 (stereo not given)	mHTT-CaM PPI inh 90
CN1CCN(c2ccc([N+](=O)[O-])c(Sc3cccc4cccnc34)c2)CC1	none
Cc1oc(C2CCN(C(=O)c3ccc(C(F)(F)F)cc3)CC2)nc1C(=O)N1CCCC1	mHTT-CaM PPI inh 51
Cc1ccc(-c2nnc(N3CCC(C(=O)NCc4ccccc4)CC3)o2)cc1	none
Nc1cc(Br)cc(Br)c1	none (no result: Pf apPOL block)
COc1ccc(C2=NN(C(=O)CN3CCCCC3)C(c3ccc(C)cc3C)C2)cc1 (stereo not given)	mHTT-CaM PPI inh 100
O=C(c1ccccc1)c1cc(F)c(N2CCOCC2)cc1Cl	none
O=C(O)CC(C(=O)O)c1ccco1 (stereo not given)	none (no result: Pf apPOL block)
O=C(Nc1ccccn1)c1cc(I)ccc1Cl	none
Cc1cccn2c(=O)c3cc(C(N)=O)c(=N)n(Cc4ccco4)c3nc12	none
NC(=O)CSc1nc2c(c(=O)n1-c1ccc(Br)cc1)SCC2	none
Cc1ccc(Nc2nc(-c3ccc(O)c(O)c3)cs2)nc1	mHTT-CaM PPI inh 79
c1ccc(C(c2ccccc2)N2CCN(c3ncnc4[nH]ncc34)CC2)cc1	none
Cc1ccnc(Nc2ccc(N3CCN(C(=O)C4CCCC4)CC3)nn2)c1	mHTT-CaM PPI inh 55
CN(CCCNC(=O)c1ccc2c(c1)NC(=O)C1CCCCN21)Cc1ccccc1 (stereo not given)	none
